# Screening data deposited in PubChem by National Center for Advancing Translational Sciences (NCATS).
# Pf Dd2 growth = inhibitors of Plasmodium falciparum Dd2 growth; P. falciparum Dd2 growth, SYBR Green, 72 h; Potency, µM (doses to about 28.9 µM), for the others: top-dose activity, negative = inhibition, actives largely listed as inhibitors; actives 4.3% (n = 120,000); AID 1347417; active means well fitted inhibition curve with a large enough effect;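 further: plate controls were DMSO vehicle for no effect and reference drug for full effect; nearly all actives have a fitted effect of over 65% in size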
#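 Readout: SYBR Green fluorescence, 485 nm excitation, 535 nm emission, after ~16 h lysis at 37C. Before that, Dd2-infected red cells (2.5% hematocrit) grew 72 h with compound, 29 uM top final concentration.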
# Numbers without * were called inactive; i = inactive; [ ] = another dose, or the depositor's remark. Shown is part of a subset that was picked to be rich in hits. Potency means the concentration at half of the fitted maximal effect.
SMILES,Pf Dd2 growth
CC(=O)N1CCOC[C@H](Oc2ccc(S(C)(=O)=O)cc2)C1,3.8%[44.1 µM]
COC(=O)c1cn([C@H]2CO[C@H]3[C@@H]2OC[C@@H]3NC(=O)NC2CCCCC2)nn1,6.2%[44.1 µM]
COC(=O)c1scc(-c2ccc(C)cc2)c1S(=O)(=O)Nc1ccc(F)cc1F,4.3%
COc1ccccc1C(=O)N1CCC2(CC1)CC(=O)c1ccc(Cl)cc1O2,-18.4%
O=C(Nc1ccccc1)c1ccc(-c2cccc3c2CCNC3)o1,11.2µM*
O=C(NCC(c1cccnc1)N1CCOCC1)C(=O)Nc1ccc(F)cc1 (centres undefined),8.9%
CC(C)c1ccc(NC(=O)C2CCN(C(=O)c3ncn4c3COC(c3ccc(F)cc3)C4)CC2)cc1 (centres undefined),-15.5%
COc1ccc(C2Cn3nnc(C(=O)N4CCC(C(=O)NC5CCC(C)CC5)CC4)c3CO2)cc1 (centres undefined),-7.8%
O=[S+]1([O-])NC2(CCN(Cc3ccccc3)C2)COc2ccncc21 (centres undefined),-17.2%
COc1cccc(C(=O)Nc2ccc3ncnc(N4CCCCC4)c3c2)c1,i
COc1ccc(Cl)cc1NC(=O)c1sc2nc3c(cc2c1N)N1CCC3CC1,10.6%
Cc1ccoc1C(=O)N1CC[C@@H](c2sccc2C)[C@H](O)C1,-18.1%
Cc1ccc(-n2nc(C(=O)N3CCN(c4ccccc4F)CC3)c3c4ccccc4n(C)c3c2=O)cc1,28.5%
O=C(NCCOc1ccccc1)c1cnc2n1CCN(Cc1ccc3[nH]ccc3c1)CC2,12.6µM*
CN(Cc1cc(-c2ccccc2)on1)C(=O)CN1C[C@@H]2CC[C@H](CC1=O)N2,-12.6%
CN(C(=O)Cc1cccc(Cl)c1)C1CCc2ccccc21 (centres undefined),i
CCO[C@H]1CN(Cc2ccc(OC)c(OCc3cccc(F)c3)c2)C[C@@H]1O,12.6µM*
Cc1ccc(NC(=O)Cn2cnc3c(oc4ccccc43)c2=O)cc1,-17.7%[0.594 µM]
COc1ccc(NC(=O)c2c(OC)cc(=O)n3c2CCCC3)cc1,-22.1%
COc1ccc(CN2CC[C@H]3COC(=O)N3c3ccc(OC)cc3C2)cc1,-20.0%[44.1 µM]
CN(C)C[C@@H]1CN(C)C[C@H]1NS(=O)(=O)c1ccc2c(c1)CCCC2,3.16µM*
COc1ccc(NC(=O)C(NC(=O)/C=C\c2ccc3c(c2)OCO3)c2ccccc2)cc1 (centres undefined),10µM*
COc1cccc(-c2ccccc2NC(=O)C2CCN(C/C(C)=C/c3ccccc3)CC2)c1,8.91µM*
O=C(NCc1ccc2c(c1)OCO2)c1nc(-c2ccc(Cl)cc2Cl)c2ccccn12,i
COC[C@H]1CCCN1C(=O)[C@@H](C)C1CC[C@@]2(C)CC[C@H](NC(=O)Cc3ccccc3)[C@@H](C)[C@@H]2[C@H]1O (some centres undefined),-14.6%
SMILES,Pf Dd2 growth
O=C(c1ccc(C(F)(F)F)cc1)N1CCn2c(nn(-c3ccncc3)c2=O)C1,8.8%
COc1ccc2[nH]cc(CCNC(=O)Nc3ccc(F)cc3)c2c1,19.4%
Cc1nccn1CC1(CNc2ncncn2)CC1,6.0%
O=C(CCC1CCCC1)N1CCC(Cc2nc(C3CC3)n[nH]2)CC1,i
COc1ccc(C(=O)N2CCCC(n3cc(-c4nc(C(C)C)no4)nn3)C2)cc1 (centres undefined),12.6µM*
CN(Cc1ccccc1)C(=O)[C@H]1O[C@H](CCN2CCOCC2)CC[C@@H]1O,-11.5%[44.1 µM]
CC1=C[C@@H](CNC(=O)c2cccnc2)[C@H](C(C)C)C[C@H]1CC(=O)N1CCCC1,-29.2%[44.1 µM]
COc1ccc(NC(=O)O[C@@H]2CO[C@H]3[C@@H]2OC[C@@H]3Nc2nccc(-c3cccc(C#N)c3)n2)cc1,-19.7%
O=c1cc(-c2cccnc2)oc2c(-c3ccccc3F)nccc12,i
CC(C)c1nncn1C1CCN(S(=O)(=O)c2ccccc2F)CC1,i
COc1ccc(C(=O)N2CCC(N3CC4CC(C3)[C@H]3CCCC(=O)N3C4)CC2)cc1 (some centres undefined),-10.2%
COCCN1C(=O)c2ccccc2C(C(=O)NC2CCCCCC2)C12CCCC2 (centres undefined),-13.4%
CCOC(=O)c1c(C)oc2nc(C)nc(NCC3CCN(Cc4cc(C)ccc4C)CC3)c12,-3.2%
CC(=O)NC[C@H]1CCN(S(=O)(=O)c2ccc3c(c2)OCCO3)C[C@H]1N(C)C,-0.4%
CCOc1ccc(CC(=O)NCCc2sc3nc(-c4ccc(OC)cc4)nn3c2C)cc1,-27.8%
COCCCNC(=O)[C@@H]1Cc2cn(Cc3nccn3C)c3cccc(c23)[C@H](CC(C)C)N1,-4.2%[44.1 µM]
COCCN1C(=O)c2ccccc2C(C(=O)Nc2ccc(C)cc2Cl)C12CCCC2 (centres undefined),i
O=C(C1CCC1)N1CCC2(CCN(Cc3ccccc3F)CC2)C(CO)C1 (centres undefined),-23.1%
Cn1ccnc1C(=O)N1CCCC1c1nncn1Cc1ccncc1 (centres undefined),0.9%
CN(C)C(=O)N1CCCn2nc(CNC(=O)C(=O)c3ccco3)cc2C1,-7.2%
CCOC(=O)c1ccc(OCC2c3cc(OC)c(OC)cc3CCN2C(=O)Cc2ccc(F)cc2)cc1 (centres undefined),10µM*
O=c1cc(-c2ccncc2)oc2c(-c3ccccc3O)nccc12,1.78µM*
O=C(NCCc1ccc(Cl)cc1)c1ccc2c(c1)N(Cc1ccccc1)CCS2,1.1%
CC(=O)N1CC2(CCN(Cc3ccc(Cl)cc3)CC2)Cc2ccccc21,-21.1%
Cc1noc(C2CC3(CCN(C(=O)C4CCCC4)CC3)CN2C)n1 (centres undefined),-1.5%
SMILES,Pf Dd2 growth
COCCOCC(=O)N1CCOc2ccc(CN3CCc4ccccc4C3)cc2C1,11.2µM*
CCN(CC)c1cc(C)c2cc(NC(=O)c3ccc(F)cc3Cl)ccc2n1,i
COc1ccc2nc(C[C@@H]3C[C@@H](C(C)C)[C@H](CNC4CCCCC4)C=C3C)[nH]c2c1,2.82µM*
Cc1cn2nc(C(=O)NCCc3ccc(S(N)(=O)=O)cc3)cc2c(N2CCCC2)n1,21.6%
Cc1ccc(S(=O)(=O)c2nnn3c2nc(NCc2ccc(F)cc2)c2ccccc23)cc1,-1.5%
CCOC(=O)c1cnc2ccc(Cl)cc2c1Nc1ccc(N2CCOCC2)cc1,8.91µM*
Cn1cnc(C(=O)NC2CCN(C(=O)N3CC4CC(C3)[C@H]3CCCC(=O)N3C4)CC2)c1 (some centres undefined),i
CCOc1ccc2c(n1)CCN(C(=O)Cc1cccc(C)c1)C2,10µM*
CCCc1noc(-c2cccn3c(CNC(=O)C4CCCC4)nnc23)n1,-23.2%
CSCC[C@H](N)C(=O)N1CCC2(CCC(=O)N(Cc3ccccc3)C2)CC1,-17.4%
CCCNC(=O)c1ccc2nc(CCc3ccccc3)oc2c1,3.9%
CN1CCN(C(=O)[C@@H]2CCC[C@@H](NC(=O)NC3CCCC3)CN(C)C(=O)C2)CC1,27.0%[44.1 µM]
CCn1cc(C(=O)N2CCN(c3cc(C)ccc3C)CC2)c(=O)c2cc(S(=O)(=O)N3CCCCC3)ccc21,12.1%
Nc1nc(NCCNC(=O)c2ccccc2Cl)cc(C2CC(O)C2)n1 (centres undefined),-6.6%
CCOC(=O)C1CCN(c2cc3c(cc2NC(=O)c2ccc(OC)c(OC)c2)n(C)c(=O)n3C)CC1,8.91µM*
CC(C)c1noc(-c2cn(C3CCN(C(=O)COc4ccc(F)cc4)C3)nn2)n1 (centres undefined),223.2%
O=C(NC1CCN(c2cc(C(F)(F)F)ncn2)CC1)c1ccco1,i
CCOC(=O)c1cc(-c2ccc(C)cc2)n(CC(=O)Nc2cccc(C(C)=O)c2)c1C,i
Cc1cccc(CN2CCN(Cc3nc(-c4ccco4)oc3C)C(C)C2=O)c1 (centres undefined),12.6µM*
